Consider seven molecules from PubChem BioAssay (NCATS).

Experiment [1] in a line: Cell Viability - HepG2 (AID 433; calls by dose curve;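 note: potency is the fitted concentration of half-maximal effect; potency for ATP loss meaning cytotoxicity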). The settings on record: qHTS. The method, boiled down:
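Cytotoxicity read as ATP loss (CellTiter-Glo luminescence) after 40 hr compound exposure of HepG2, 1500 cells/well, 37 °C. AC50 by Hill equation; 0% set by DMSO, 100% inhibition by 100 uM tamoxifen.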
Background: Quantitative high-throughput screening tests each substance at several concentrations.

A short description of experiment [2]: Cell Viability - MRC5 (AID 434; calls by dose curve;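 note: potency is the fitted concentration of half-maximal effect; cells exposed to compound for 40 hours at 37 °C; potency reflects cytotoxicity seen as loss of intracellular ATP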). Particulars: MRC5 lung fibroblast viability, qHTS. The essentials:
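Decrease in intracellular ATP, quantified by luciferase light output, reflects compound toxicity toward MRC5 cells exposed for 40 hr in complete culture medium. Concentration-response curves, scaled between DMSO and 100 uM tamoxifen, gave AC50 values.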

The target of experiment [3] is Mitogen-activated protein kinase 10 (Mus musculus) (UniProt Q61831). Kind of experiment: JNK3 AlphaScreen Assay (AID 530; active = well fitted curve in either direction with a large enough effect, not every such curve was filed as active;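 note: kinase came from lysate of stimulated human HepG2 cells; signal reports phosphorylation of biotinylated GST-cJun 1-79 at Ser73 with 10 µM ATP; % is set by controls: 0 for no effect and ±100 for the full control effect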). Particulars: JNK3 lysate, c-Jun phosphorylation; series mostly up to 57.1 µM. The essentials:
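Biotinylated GST-cJun(1-79) served as substrate for JNK3 in HepG2 lysates stimulated with IL-1beta and TNF-alpha. ATP was 10 uM final, pH 7.6. Ser73 phosphorylation was quantified by AlphaScreen (680 nm excitation).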
A general note: Alpha assays give light when donor and acceptor beads are brought close together.

Experiment [4] is described as follows: Cell Viability - Mesenchymal (AID 546).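 Note: cells exposed to compound for 40 hours before reading.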 The settings on record: mesenchymal cells viability, qHTS; series mostly up to 91.7 µM. The method, boiled down:
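In this qHTS cytotoxicity format, glomerulus-derived human mesenchymal kidney cells received compound for 40 hr, then luciferase-based ATP quantitation. Concentration-response data were fitted with the Hill equation.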

A short description of experiment [5]: Cellular Toxicity (caspase-3) SK-N-SH (AID 661).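 Note: cells exposed to compound for 16 hours; 0% = DMSO basal and 100% = 10 µM staurosporine.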 Particulars: SK-N-SH caspase-3 activation, qHTS; series mostly up to 91.7 µM. The method, boiled down:
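Luminescent Caspase-Glo 3/7 read-out after 16 hr compound exposure of SK-N-SH neuroblastoma cells at 37 °C. Signal increase normalized to DMSO (basal) and 10 uM staurosporine (100%); AC50 from Hill equation fits of qHTS concentration-response data.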

A short description of experiment [6]: Cellular Toxicity (caspase-3) H-4-II-E (AID 663).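 Note: cells exposed to compound for 16 hr before readout.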 Particulars: H-4-II-E rat hepatoma; Potency: caspase-3 activation; series mostly up to 92.2 µM. The essentials:
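Caspase 3/7 activation measured in H-4-II-E cells in complete culture medium after 16 hr treatment at 37 °C, using luciferase-coupled substrate readout; AC50 values come from Hill-equation fits of normalized concentration-response data.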

A short description of experiment [7]: MultiTox-Fluor Cytotoxicity Assay - LYMP1-002 - Dead Cells (AID 960).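 Note: 0% = DMSO and 100% = tetraoctylammonium bromide; nearly all actives have a fitted effect of over 60% in size.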 Particulars: LYMP1-002 lymphoblastoid cells, dead-cell protease fluorescence; series mostly up to 46.1 µM. The method, boiled down: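 Readout: fluorescence at 485/520 from cell-impermeant bis-AAF-R110 cleaved by proteases leaking from damaged cells. LYMP1-002 lymphoblastoid line, 16 hr compound treatment at 37 C, concentration-response in qHTS format; Hill-equation AC50 values.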

A short description of experiment [8]: MultiTox-Fluor Cytotoxicity Assay - LYMP1-003 - Live Cells (AID 962).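 Note: cells exposed to compound for 16 hours at 37 °C; 0% = DMSO only and full loss = 92 µM tetraoctylammonium bromide; cytotoxic hits lower the live-cell protease signal.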 Particulars: LYMP1-003 lymphoblastoid cells, MultiTox-Fluor live-cell protease fluorescence; series mostly up to 92.2 µM. The method, boiled down: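 Readout: live-cell fluorescence (Ex/Em=405/510) from GF-AFC cleavage after 60 min MultiTox-Fluor reagent at room temperature. Lymphoblastoid LYMP1-003 cells, 16 hr compound treatment, 37 C. Concentration-response fitted to standard Hill equation for AC50.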

Experiment [9] in a line: Cell Viability - LYMP2-005 (AID 967). Note: potency is the fitted concentration of half-maximal effect. Particulars: LYMP2-005 lymphoblastoid cell viability; series mostly up to 92.2 µM. The essentials: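 LYMP2-005 human lymphoblastoid cells (2500/well) were treated with compounds for 24 h at 37 C. Intracellular ATP was then measured by CellTiter-Glo luminescence after 30 min at room temperature. AC50 values came from Hill-equation fits of qHTS concentration-response data.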

Experiment [10] can be described thus: Cell Viability - LYMP2-021 (AID 974).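 Note: compound exposure lasts 24 hours at 37 °C; % is set by controls: 0 for no effect and ±100 for the full control effect; nearly all actives have a fitted effect of over 55% in size.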 Particulars: LYMP2-021 lymphoblastoid cells viability; series mostly up to 92.2 µM. The method, boiled down: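 ATP luminescence (CellTiter-Glo, 30 min RT) after 24 h compound exposure at 37 C; 2500 human lymphoblastoid cells/well, 5 h settle beforehand. Cytotoxicity = concentration-dependent ATP drop, AC50 by Hill fit.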

Experiment [11] in a line: Cell Viability - LYMP2-023 (AID 975).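 Note: cellular ATP measured by luciferase luminescence as viability proxy; plate controls were DMSO only for no effect and 92 µM tetraoctylammonium bromide control for full effect; nearly all actives have a fitted effect of over 55% in size.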 The settings on record: LYMP2-023 lymphoblastoid cell viability; series mostly up to 92.2 µM. The method, boiled down: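 CellTiter-Glo luminescence after 30 min at room temperature; decrease in intracellular ATP reflects toxicity. Cells: human lymphoblastoid line, 2500/well, 24 hr compound exposure at 37 C. AC50 fitted to standard Hill equation from concentration-response.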

A short description of experiment [12]: Cell Viability - LYMP2-006 (AID 978). Note: % is set by controls: 0 for no effect and ±100 for the full control effect; nearly all actives have a fitted effect of over 60% in size. Particulars: LYMP2-006 lymphoblastoid cell viability, qHTS; series mostly up to 92.2 µM. The essentials: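 Potency values are Hill-fit AC50s for decreases in intracellular ATP (CellTiter-Glo luminescence). LYMP2-006 lymphoblastoid cells, 2500 per well, were exposed to compound in complete culture medium for 24 hr at 37 C.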

Experiment [13] can be described thus: Cell Viability - LYMP2-007 (AID 979).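 Note: cells exposed to compound for 24 h before reading; 0% = DMSO only and the negative end = 92 µM tetraoctylammonium bromide; nearly all actives have a fitted effect of over 60% in size.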 The settings on record: LYMP2-007 lymphoblastoid cell viability; series mostly up to 92.2 µM. The essentials:
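qHTS cytotoxicity: 2500 cells/well, 5 hr 37 C settle, compound 24 hr 37 C, CellTiter-Glo 30 min RT, luminescence. Decrease in ATP = toxicity. AC50 by standard Hill equation; tetraoctylammonium bromide positive control.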

For experiment [14], the target named is Thyroid hormone receptor beta (Homo sapiens) (UniProt P10828). Kind of experiment: qHTS assay for small molecule agonists of thyroid hormone receptor beta signaling (AID 588545; calls by dose curve). Particulars: TR-UAS-bla GripTite HEK 293, beta-lactamase ratio, agonist mode, 18 h; series mostly up to 76.7 µM. The essentials: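 Agonist activity was read as beta-lactamase CCF4 fluorescence (405 ex, 460/530 em), scaled between DMSO (0%) and 10 nM T3 (100%), then Hill-fitted for EC50 and efficacy. HEK 293 TR-UAS-bla cells in 2% charcoal/dextran FBS medium were exposed 18 h at 37 C.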
Chain of Thyroid hormone receptor beta (Homo sapiens) (P10828 whole entry, looked up): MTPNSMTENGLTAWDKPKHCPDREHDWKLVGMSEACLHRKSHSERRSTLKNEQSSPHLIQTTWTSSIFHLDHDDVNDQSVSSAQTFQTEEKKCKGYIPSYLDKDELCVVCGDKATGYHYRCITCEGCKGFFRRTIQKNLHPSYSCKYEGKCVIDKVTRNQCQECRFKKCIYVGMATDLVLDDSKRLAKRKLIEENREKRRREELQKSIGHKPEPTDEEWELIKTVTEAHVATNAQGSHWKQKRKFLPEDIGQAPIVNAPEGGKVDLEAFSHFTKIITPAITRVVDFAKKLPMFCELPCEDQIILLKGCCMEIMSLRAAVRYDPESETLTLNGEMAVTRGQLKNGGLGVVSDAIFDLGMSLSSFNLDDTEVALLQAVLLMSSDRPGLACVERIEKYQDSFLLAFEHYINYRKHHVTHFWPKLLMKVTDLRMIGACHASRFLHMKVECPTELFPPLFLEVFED

Experiment [15] shares this target. Nature of the experiment: qHTS assay for small molecule antagonists of thyroid hormone receptor beta signaling (AID 588547; active = well fitted inhibition curve with a large enough effect in the signal ratio, with a control signal flat, not every such curve was filed as active; the % refers to the signal ratio;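 note: cells stimulated with 0.4 nM T3 agonist during compound exposure; % is set by controls: 0 for no effect and ±100 for the full control effect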). The settings on record: TR-UAS-bla HEK293, beta-lactamase ratio, antagonist mode, 18 h. The essentials:
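TR-UAS-bla GripTite HEK293 cells in 2% charcoal/dextran FBS medium were preincubated 4 h at 37 C, given compound (0.59 nM to 92 uM) plus 0.4 nM T3 (final) for 18 h, then CCF4 for 2 h at RT; Hill fit gave IC50.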

The target of experiment [16] is Nuclear receptor subfamily 1 group I member 2 (Rattus norvegicus) (UniProt Q9R1A7). Kind of experiment: qHTS assay for small molecule activators of the rat pregnane X receptor (rPXR) signaling pathway (AID 651751; call rule not given here; note: 0% is about no effect). The settings on record: rPXR reporter cells, luciferase (One-Glo), 24 h.
Chain of Nuclear receptor subfamily 1 group I member 2 (Rattus norvegicus) (Q9R1A7 whole entry, looked up): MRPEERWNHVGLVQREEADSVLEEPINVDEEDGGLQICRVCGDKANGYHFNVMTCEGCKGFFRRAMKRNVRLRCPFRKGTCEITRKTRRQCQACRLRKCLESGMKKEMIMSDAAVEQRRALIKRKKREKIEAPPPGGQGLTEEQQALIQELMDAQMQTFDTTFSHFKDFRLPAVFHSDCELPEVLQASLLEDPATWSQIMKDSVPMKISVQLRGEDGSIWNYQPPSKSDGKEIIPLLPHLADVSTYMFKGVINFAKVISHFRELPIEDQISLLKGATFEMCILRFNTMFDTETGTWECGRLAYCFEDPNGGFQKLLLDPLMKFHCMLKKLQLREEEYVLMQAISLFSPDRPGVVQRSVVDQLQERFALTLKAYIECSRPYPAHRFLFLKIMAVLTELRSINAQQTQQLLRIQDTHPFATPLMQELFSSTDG
The nature of experiment [17]: qHTS assay for small molecule activators of the human pregnane X receptor (PXR) signaling pathway (AID 720659; call rule not given here; note: 0% is about no effect). The settings on record: DPX-2 HepG2 CYP3A4-luciferase, 24 h; series mostly up to 92.3 µM.
Experiment [18] is described as follows: Cellular Toxicity (caspase-3) HUV-EC-C (AID 656). The settings on record: HUV-EC-C cells, caspase-3 activation (apoptosis), vehicle = 0, 100 µM tamoxifen = 100%; series mostly up to 92.2 µM. The method, boiled down: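 Luminescent Caspase-Glo 3/7 readout after 16 h, 37 °C compound exposure of HUV-EC-C endothelial cells, 1000 per well, complete medium. AC50 derived by Hill fitting, with DMSO as baseline and 100 uM tamoxifen as full activation.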

The target in experiment [19] is Vitamin D3 receptor (Homo sapiens) (UniProt P11473). Nature of the experiment: qHTS assay for small molecule antagonists of vitamin D receptor signaling (AID 588541; calls by dose curve;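 note: receptor activated by calcitriol during compound treatment; % is set by controls: 0 for no effect and ±100 for the full control effect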). The settings on record: HEK293T VDR-UAS-bla, beta-lactamase ratio, antagonist mode; series mostly up to 76.7 µM. The essentials:
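VDR-UAS-bla HEK293T cells (2000/well, 2% charcoal-stripped FBS) were treated with titrated compounds plus 1-alpha,25-dihydroxyvitamin D3 (50 nM or 3 nM final) for 16 h at 37 C. CCF4 beta-lactamase fluorescence was read; Hill fits gave IC50.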

Experiment [20] addresses Retinoic acid receptor RXR-alpha (Homo sapiens) (UniProt P19793). Nature of the experiment: qHTS assay for small molecule agonists of retinoid X receptor alpha signaling (AID 588544; calls by dose curve;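 note: 0% = DMSO basal wells and 100% = reference agonist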). Particulars: HEK293T RXRa-UAS-bla, beta-lactamase reporter, 18 h; series mostly up to 76.7 µM.

Unmarked numbers belong to inactive results. Inconclusive results are not listed. The source made the active and inactive calls. Unless noted, calls come from the whole dose curve; as a rule, active = well fitted curve in the direction sought with a large enough effect; inconclusive = small, poorly fitted or top-dose-only effect, or another doubt; inactive = no such curve, though single readings can be large; an effect the other way counts as inactive or inconclusive.

Chain of Retinoic acid receptor RXR-alpha (Homo sapiens) (P19793 whole entry, looked up): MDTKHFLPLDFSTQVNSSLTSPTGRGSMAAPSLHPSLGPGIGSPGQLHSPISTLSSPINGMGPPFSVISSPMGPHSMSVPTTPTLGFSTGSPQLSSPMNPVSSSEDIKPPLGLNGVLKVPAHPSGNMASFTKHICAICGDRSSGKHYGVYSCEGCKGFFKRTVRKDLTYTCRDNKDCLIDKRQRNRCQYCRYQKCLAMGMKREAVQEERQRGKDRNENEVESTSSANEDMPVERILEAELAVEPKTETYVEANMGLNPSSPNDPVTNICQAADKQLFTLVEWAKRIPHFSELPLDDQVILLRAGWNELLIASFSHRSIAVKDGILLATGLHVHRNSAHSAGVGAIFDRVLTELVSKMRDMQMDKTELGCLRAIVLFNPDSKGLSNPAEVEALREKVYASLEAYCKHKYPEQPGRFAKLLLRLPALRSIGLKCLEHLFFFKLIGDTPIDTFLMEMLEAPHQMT
Chain of Vitamin D3 receptor (Homo sapiens) (P11473 whole entry, looked up): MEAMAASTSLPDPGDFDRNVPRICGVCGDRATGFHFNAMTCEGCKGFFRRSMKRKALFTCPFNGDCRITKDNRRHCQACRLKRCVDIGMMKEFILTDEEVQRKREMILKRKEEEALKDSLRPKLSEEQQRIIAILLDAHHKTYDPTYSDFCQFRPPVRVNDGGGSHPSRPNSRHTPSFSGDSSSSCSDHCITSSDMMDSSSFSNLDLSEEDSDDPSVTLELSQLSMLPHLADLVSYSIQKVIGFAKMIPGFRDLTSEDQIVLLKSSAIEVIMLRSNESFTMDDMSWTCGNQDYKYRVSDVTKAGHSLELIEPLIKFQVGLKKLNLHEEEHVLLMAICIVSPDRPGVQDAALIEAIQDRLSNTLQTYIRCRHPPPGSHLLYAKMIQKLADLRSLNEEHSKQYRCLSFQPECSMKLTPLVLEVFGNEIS

As for `C/C=C/CC#N`, the Potency in experiment [1] and in [2] was greater than 92 µM each time. Further, the Potency result in experiment [3], in experiment [4], in experiment [5], in experiment [6], in [7] and in [9] was “inactive” in each case. Also, the Potency entry in [10], in experiment [11], in experiment [12], in [13] and in experiment [14] was “inactive” throughout. For the same molecule, the molecule was classed as inactive in experiment [8] and in experiment [17]. Also, the activity change % (negative = inhibition) in [15] was 15.6%. In [16], the max response is -0.823%.

Turning to `O=P(OCCCl)(OCCCl)OCCCl`, the Potency in [1] and in experiment [2] was greater than 92 µM in each case. The Potency result in [3], in experiment [4], in experiment [5], in experiment [6], in [7] and in [9] was “inactive” throughout. Moreover, the Potency result in experiment [11], in [12], in experiment [13] and in experiment [14] was “inactive” throughout. Also, the molecule was called inactive in [18], in experiment [19] and in [17]. For the same molecule, the activity change % (negative = inhibition) in experiment [15] was 2.42%. The max response in [16] was 6.23%.

For the molecule `[N-]=[N+]=[N-]`, the Potency in experiment [1] was greater than 92 µM; in experiment [2] it was greater than 92 µM; in experiment [9], 2.51 µM (active). For the same molecule, the Potency entry in [3], in experiment [5], in experiment [6], in experiment [7], in [10] and in experiment [11] was “inactive” throughout. For the same molecule, the Potency result in experiment [12], in [13] and in [14] was “inactive” each time. Moreover, the call in experiment [8], in experiment [19], in experiment [20] and in experiment [17] was inactive. Also, the activity change % (negative = inhibition) in experiment [15] was 7.76%. In experiment [16], the max response is -8.68%.

In the case of `COc1ccc(C=O)cc1`, the Potency in [1] and in [2] was greater than 92 µM throughout. For the same molecule, the Potency entry in experiment [4], in experiment [5], in [6], in experiment [7], in experiment [9] and in experiment [10] was “inactive” in each case. In addition, the Potency entry in experiment [11], in experiment [12] and in experiment [13] was “inactive” throughout. In addition, the call in [18], in experiment [8], in [19] and in experiment [17] was inactive. For the same molecule, the activity change % (negative = inhibition) in [15] was 19.4%. For the same molecule, the max response in experiment [16] is 2.55%.

Take `COC(=O)c1ccccc1N`: the Potency in experiment [1] and in experiment [2] was greater than 92 µM each time. The Potency entry in experiment [3], in experiment [4], in experiment [5], in experiment [6], in experiment [7] and in [9] was “inactive” each time. Moreover, the Potency entry in [10], in [12], in [13] and in [14] was “inactive” throughout. Moreover, the outcome in [8], in experiment [19], in [20] and in experiment [17] was inactive. Besides, the activity change % (negative = inhibition) in experiment [15] was -1.98%. Besides, the max response in [16] is -0.835%.

`CC(=O)[O-].CC(=O)[O-].CC(=O)[O-].[Cr+3]`: the Potency in experiment [1] and in experiment [2] was greater than 92 µM in each case. Besides, the Potency result in experiment [3], in [4], in [5], in experiment [6], in experiment [7] and in experiment [9] was “inactive” in each case. Also, the Potency result in [10], in experiment [12], in experiment [13] and in [14] was “inactive” in each case. For the same molecule, the result in experiment [8] and in experiment [20] was inactive. Besides, the activity change % (negative = inhibition) in [15] was 2.34%.

For the molecule `ClP(Cl)(Cl)(Cl)Cl`, the Potency in [1] and in experiment [2] was greater than 92 µM throughout. For the same molecule, the Potency result in [3], in experiment [4], in experiment [5], in experiment [6], in [7] and in [9] was “inactive” each time. Also, the Potency entry in experiment [10], in [11], in [12], in [13] and in [14] was “inactive” each time. For the same molecule, the molecule was classed as inactive in [18], in experiment [8], in experiment [19], in experiment [20] and in [17]. Moreover, the activity change % (negative = inhibition) in experiment [15] was -5.32%. Further, in [16], the max response was 0.805%.
